Assay outcomes as filed in PubChem.
VCAM1 TNFa pot = enhances TNF alpha induced VCAM1 expression in HUVEC; HUVEC TNFa-stimulated VCAM-1 immunofluorescence, high-content imaging; scaled per plate to unstimulated/TNFa-only wells; activation, % at 2 µM; hit rate 0.19% among 93,000;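 active means activation above the screen mean plus 3 SD, with well images confirming the hit on visual review, cut at about 28% in these data, passing the limit was not always enough; inconclusive means activation above that limit but images do not confirm it; inactive means activation not above that limit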;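 further: signal is the number of cytoplasmic VCAM-1 stained grains per positive cell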
VCAM1 pot conf = potentiators of TNFa-induced VCAM1 expression, confirmation, imaging, HUVEC, triplicate retest; shares compounds with VCAM1 TNFa pot; HUVEC TNFa-stimulated VCAM-1 immunofluorescence imaging; activation, % at 2 µM; 230 tested, under 10 active; AID 1034;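 active means activation above 30% in triplicate retests at 2 µM, then confirmed by visual review of the well images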
Hits are given with their value; n = inactive; u = inconclusive. Shown is part of a subset that was picked to be rich in hits.

SMILES	VCAM1 TNFa pot	others
O=C1CSC(c2ccccn2)N1c1ccccc1 (stereo not drawn)	34	VCAM1 pot conf=n
CC(C)(C)NC(=O)NC(=O)COC(=O)c1cc(=O)[nH]c2ccccc12	n
CCCn1nnnc1NC(=O)c1cccs1	n
O=C(Oc1cccc2c(OC(=O)N3CCCC3)cccc12)N1CCCC1	n
CN(C)S(=O)(=O)c1cccc(NC(=O)Cn2cnc3ccccc3c2=O)c1	n
COc1cc(CN2CCC(C(=O)NC3CCCC3)CC2)ccc1O	n
COc1ccccc1C(=O)NC(C)C(c1cccs1)N1CCN(C)CC1 (stereo not drawn)	n
Cc1nc2ncnn2c(N2CCN(C(=O)Cc3cccs3)CC2)c1C	n
COC(=O)c1nnn(CC(=O)Nc2cccc(Cl)c2)c1C(=O)OC	n
CCOC(=O)c1c(NC(=O)CN2CCN(c3ccc(Cl)cc3)CC2)sc(C)c1C	n
CCOC(=O)c1cn(CC(=O)Nc2ccc3c(c2)OCCO3)nn1	n
CCOC(=O)CC(=O)CSc1nc2c(C)c(C)ccc2cc1C	51	VCAM1 pot conf=n
CCCN1C(=O)/C(=C/c2ccc(C)s2)NC1=S	n
CCN(C(=O)c1cc2cccc(OC)c2oc1=O)C1CCCCC1	n
CCn1c(=O)c2c(cnn2C)c2ccccc21	n
CCOC(=O)CC(=O)CSc1ccc2nnc(-c3ccc(F)cc3)n2n1	n
Cc1cc2n(n1)SC(Nc1cc(Cl)ccc1Cl)N2 (stereo not drawn)	n
COc1ccc(C)cc1NC(=O)CN(Cc1nnc(-c2ccc(Cl)cc2)o1)C1CCCC1	n
CCOC(=O)N1CCC(NC(=O)c2cc(S(=O)(=O)N3CCCC3)cn2C)CC1	43	VCAM1 pot conf=n
Cc1cc(C)n(-c2nc(-c3cccc(Cl)c3)cs2)n1	n
COc1cccc(-c2cc(C(=O)Nc3cc(C)nn3-c3ccccc3)no2)c1	n
COc1cc(/C=C(/C#N)C(=O)NCCc2c[nH]c3ccccc23)ccc1OCc1ccccc1F	n
CC(=O)c1c(N2CCC(C(N)=O)CC2)nc(=S)n(-c2ccccc2)c1C	n
NC(=O)c1ccccc1OCCOCCOCCOc1ccccc1C(N)=O	n
CCOC(=O)c1cccc(NC(=O)CN2C(=O)C3C4C=CC(C4)C3C2=O)c1 (stereo not drawn)	n
SMILES	VCAM1 TNFa pot	others
O=C(NNC(=O)c1sccc1-n1cccc1)c1cccc(Cl)c1	n
Cn1c(=O)cc(OCC(=O)NC2CCCCC2)c2ccccc21	n
N#Cc1ccc(-n2c(-c3ccccc3)nnc2-c2ccccc2)cc1C#N	52	VCAM1 pot conf=n
N#Cc1c2c(c(=S)n(-c3ccccc3)c1N)CCCC2	83	VCAM1 pot conf=n
O=C(COC(=O)c1cnccn1)Nc1ccc2c(c1)OCO2	n
COc1ccccc1-c1cc2ccccc2[nH]1	n
CC(C)(C)NC(=O)Cn1c(SCC(N)=O)nc2ccccc21	n
Cn1nc(-c2ccc(C(=O)N3CCN(c4ccccc4)CC3)cc2)c2ccccc2c1=O	n
COc1ccc(/C=N/N=C2/NC(=O)C(c3ccccc3)(c3ccccc3)S2)cc1	n
CC1Cc2ccccc2N1C(=O)COc1nc2ccccc2nc1N1CCOCC1 (stereo not drawn)	n
Cc1nc2ccccc2n1CC(=O)NCc1ccccc1	n
CCCCNC(=O)CSc1nc2ccccc2c(=O)n1Cc1ccc2c(c1)OCO2	n
CCOC(=O)c1c(C)c(C(=O)N2CCc3ccccc3C2)c(C)n1CC	n
COc1cccc(-c2nc(=S)c3c(n2CCCO)CCCC3)c1	n
O=C(NCc1ccco1)c1ccc(CS(=O)(=O)Cc2ccc(Cl)cc2)o1	n
COC(=O)C1C(O)=C(C=NCC(C)N=CC2=C(O)C(C(=O)OC)C(C)(C)CC2=O)C(=O)CC1(C)C (stereo not drawn)	n
CC(=O)/C(=N/Nc1cccc(C)c1)N1CCOCC1	n
Cn1c(SCC(=O)Nc2ccccc2)nnc1-c1ccc(NC(=O)CCc2ccccc2)cc1	n
O=C(N/C=C/c1ccc(Cl)cc1)NCc1ccc(Cl)cc1	n
CCOc1ccc(N2C(=O)CSC2c2ccncc2)cc1 (stereo not drawn)	n
COc1ccc(C)cc1NC(=O)COC(=O)C1CC1	56	VCAM1 pot conf=n
CCOC(=O)N1CCC(NC(=O)c2ccc(OC)c(CN3CC(=O)N4CCCC4C3=O)c2)CC1 (stereo not drawn)	n
CCOC(=O)c1nnn(CC(=O)N2N=C(c3ccccc3)CC2c2ccccc2)c1C(=O)OCC (stereo not drawn)	n
COc1cccc(C2=NOC(C(=O)Nc3ccccc3SC)C2)c1 (stereo not drawn)	n
CC(C)C(OC(=O)c1ccco1)C(=O)NCc1ccccc1 (stereo not drawn)	n
SMILES	VCAM1 TNFa pot	others
Cc1ccc(-c2nn(-c3ccccc3)cc2C2CC(c3cccs3)=NN2C(=O)CCCC(=O)O)cc1 (stereo not drawn)	30	VCAM1 pot conf=n
COC(=O)c1cc(OC)c(OCc2cc(C(=O)OC)oc2C)c(OC)c1	53	VCAM1 pot conf=n
Cc1cc(NC(=O)CSc2nc3ccccc3c(=O)n2C2CCCC2)no1	n
COc1cccc(-c2nnc(SCCC(=O)O)n2C)c1	n
O=C(O)c1cn(-c2ccccc2)nc1-c1ccncc1	n
CCOC(=O)C1CCCN(c2ncnc3c2cnn3-c2ccc(Cl)cc2)C1 (stereo not drawn)	40	VCAM1 pot conf=n
Cc1ccccc1CSCCNC(=O)CCSc1ccccc1	n
CCOc1ccccc1Nc1nnc(SCC(=O)N2CCCC2)s1	n
CN(C)C(CNc1nnnn1-c1ccccc1)c1ccco1 (stereo not drawn)	u	VCAM1 pot conf=n
CCOC(=O)c1c(NC(=O)OC)sc(C(=O)N(CC)CC)c1C	n
N#Cc1cc(Oc2ccccc2)c(-n2nnc3ccccc32)cc1C#N	n
Cc1ccc(NC(=O)CN(C)CC(=O)Nc2c(C)cccc2C)c(Br)c1	n
CCCCCCc1cc2cc(C(=O)NCc3ccccc3)c(=N)oc2cc1O	51	VCAM1 pot conf=n
CCN(CC)C(=O)CSc1nc(N)c(C#N)c(-c2cccs2)c1C#N	n
Cc1c2c(n3c(nc4ccccc43)c1C#N)N(Cc1cccnc1)CC2	n
CCC(C)NC(=O)C1CCN(S(=O)(=O)CC)CC1 (stereo not drawn)	n
O=C(NCc1ccco1)C1CCCN1C(=O)NCc1ccccc1 (stereo not drawn)	n
COC1(c2ccccc2)NC(=S)NN=C1c1ccccc1 (stereo not drawn)	n
N#Cc1cnn(-c2ccccc2)c1N	n
CN1CCCC1CCNS(=O)(=O)c1ccc(Br)cc1 (stereo not drawn)	n
CCN(C1CCCCC1)S(=O)(=O)c1ccc(OC)c(C)c1	n
COC(=O)C(CCSC)NC(=O)CNS(=O)(=O)c1ccc(Cl)cc1 (stereo not drawn)	n
CCOc1ccc(S(=O)(=O)N(CC(=O)N/N=C/c2cccs2)c2ccc(C)cc2)cc1	n
CCOc1ccccc1NC(=O)C1CC2CCCC(C1)C2=O (stereo not drawn)	n
Cc1oc(C(=O)O)cc1COc1ccc2c3c(c(=O)oc2c1)CCC3	n
C=CCn1c(CCNC(=O)c2ccccc2F)nnc1SCC(=O)Nc1nc(C)cs1	n
COc1ccc(Br)cc1CN1CCCCCCC1	n
O=C(c1ccc2c(c1)[nH]c(=S)n1c3ccccc3nc21)N1CCN(c2ncccn2)CC1	n
